Compound activity deposited in PubChem by Broad Institute.
Only some compounds are listed: those with a hit (about 6.7% of all), similar ones and a draw of the others.
Pf Dd2 inh: blocks growth of Plasmodium falciparum Dd2 parasites; P. falciparum Dd2 growth, SYBR Green, 72 h; stronger effect = lower value; activity change, % at 10 µM; actives 2.3% (n = 94,000); in the data active = activity change below about -80%
T cruzi growth: blocks T. cruzi growth in NIH3T3 culture; T. cruzi beta-gal in NIH3T3, GalScreen luminescence, 90 h; inhibition, % at 8.34 µM; actives 5.9% (n = 77,000); AID 624255;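 active = mean inhibition above about 93%, with at least 55% of replicates each passing it, limit read from the data, passing the limit was not always enough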
C diff HTS: inhibitors of Clostridium difficile growth; Clostridium difficile clinical isolate growth, OD600, 24 h; stronger effect = lower value; growth activity, negative = inhibition, % at 16 µg/mL (by protocol); actives 0.25% (n = 86,000);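 active = mean growth activity at or below -80% and every replicate also at or below -80%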;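 also: 0% = DMSO wells and -100% = levofloxacin 16 µg/mL wells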
Numbers without * were called inactive; ! = not confirmed by another sample.

Results for COc1ccc(S(=O)(=O)N(C)C[C@H]2Oc3cc(C#CC4CCCCC4)ccc3S(=O)(=O)N([C@@H](C)CO)C[C@H]2C)cc1 ?
Pf Dd2 inh: -78; T cruzi growth: 80

How did COc1ccc(S(=O)(=O)N(C)C[C@H]2OCCCC[C@H](C)Oc3ccc(NS(=O)(=O)c4ccc(Cl)cc4)cc3C(=O)N([C@@H](C)CO)C[C@H]2C)cc1 do in these assays?
Pf Dd2 inh: -88*; C diff HTS: 1

Results for COc1ccc2c3c(n(C)c2c1)[C@H](CO)N(C(=O)Nc1ccc(F)cc1)CC31CCN(C(=O)c2ccc3c(c2)OCO3)CC1 ?
Pf Dd2 inh: -88*; C diff HTS: -13

How did O=S(=O)(c1cccs1)N1CCCCN2[C@@H](CO)[C@@H](c3ccc(/C=C/c4ccccc4)cc3)[C@@H]2C1 do in these assays?
Pf Dd2 inh: -29; T cruzi growth: 74; C diff HTS: 55

What do the screens show for `O=C(C[C@H]1C=C[C@@H](NC(=O)C2CCC2)[C@@H](CO)O1)NCC1CC1`?
Pf Dd2 inh: -8; T cruzi growth: -11; C diff HTS: -1

Results for C[C@@H]1CN([C@@H](C)CO)C(=O)Cc2cc(NC(=O)Nc3ccccc3)ccc2O[C@@H]1CN(C)Cc1ccc(Cl)c(Cl)c1 ?
Pf Dd2 inh: -23; T cruzi growth: 31; C diff HTS: 11

How did CCCC(=O)N1CCC2(CC1)CN(Cc1ccc(Cl)cc1)[C@@H](CO)c1[nH]c3cc(OC)ccc3c12 do in these assays?
Pf Dd2 inh: -84*; C diff HTS: 13

Results for O=C(Nc1ccc(F)cc1)N[C@H]1CC[C@@H](CCNC(=O)c2ccccc2F)O[C@@H]1CO ?
Pf Dd2 inh: 23; C diff HTS: -1

How did CC(C)CC#Cc1cnc2c(c1)C(=O)N([C@@H](C)CO)C[C@@H](C)[C@H](CN(C)S(C)(=O)=O)O2 do in these assays?
Pf Dd2 inh: -13; T cruzi growth: 41; C diff HTS: -7

Results for CCS(=O)(=O)N1CC2(C1)[C@H](c1ccccc1)[C@H](CO)N2C(=O)C1CCCC1 ?
Pf Dd2 inh: 0; C diff HTS: -1

How did COc1cccc(C#Cc2ccc([C@@H]3[C@@H](C#N)N(C(=O)C4CCC4)[C@H]3CO)cc2)c1 do in these assays?
Pf Dd2 inh: -50; T cruzi growth: 91; C diff HTS: 15

Results for C[C@@H]1CN([C@@H](C)CO)C(=O)c2cccc(NC(=O)Nc3ccc(F)cc3)c2O[C@@H]1CN(C)Cc1ccc(Oc2ccccc2)cc1 ?
Pf Dd2 inh: -36; T cruzi growth: 111

What do the screens show for `COc1ccc2c3c([nH]c2c1)[C@H](CO)N(Cc1nccs1)CC31CN(Cc2ccncc2)C1`?
Pf Dd2 inh: -34; C diff HTS: 10

Results for CC(C)CC#Cc1cnc2c(c1)C(=O)N([C@H](C)CO)C[C@@H](C)[C@H](CN(C)C(=O)Nc1cc(F)ccc1F)O2 ?
Pf Dd2 inh: -83*; T cruzi growth: 107; C diff HTS: -7

What do the screens show for `C[C@@H]1CN([C@@H](C)CO)C(=O)c2cc(NC(=O)c3ccccc3)ccc2O[C@@H](C)CCCCO[C@H]1CN(C)C(=O)Nc1cccc2ccccc12`?
Pf Dd2 inh: -81*; T cruzi growth: 79; C diff HTS: 0

Results for CS(=O)(=O)N1CC(=O)N2[C@H](C1)[C@@H](c1ccc(C#CCc3ccccc3)cc1)[C@@H]2CO ?
Pf Dd2 inh: -57; C diff HTS: 65

How did CN(C)c1ccc2c(c1)[C@@H]1C[C@@H](CC(=O)NCc3ccc(Oc4ccccc4)cc3)O[C@@H](CO)[C@@H]1O2 do in these assays?
Pf Dd2 inh: inconclusive; T cruzi growth: 127*; C diff HTS: 6

What do the screens show for `CCC(=O)N1CCC2(CC1)CN(C(=O)Nc1ccc(F)cc1)[C@H](CO)c1c2c2ccc(OC)cc2n1C`?
Pf Dd2 inh: -35; C diff HTS: 5

What do the screens show for `O=C(C1CCC1)N1CCCCN2[C@H](C1)[C@@H](c1ccc(C#CC3(O)CCCC3)cc1)[C@@H]2CO`?
Pf Dd2 inh: 12; T cruzi growth: 69; C diff HTS: -4

What do the screens show for `C[C@H](CO)N1C[C@H](C)[C@@H](CN(C)Cc2ccccc2)OCCCC[C@H](C)Oc2ccc(NS(=O)(=O)c3ccccc3)cc2C1=O`?
Pf Dd2 inh: 24; T cruzi growth: 21

What do the screens show for `C[C@H](CO)N1C[C@H](C)[C@@H](CN(C)C(=O)Nc2ccc(C(F)(F)F)cc2)Oc2ccc(NS(=O)(=O)c3ccc(Cl)cc3)cc2CC1=O`?
Pf Dd2 inh: -8; T cruzi growth: -4; C diff HTS: 9
